Bioassay records (PubChem BioAssay)
NPSR antagonist – antagonists of human neuropeptide S receptor cAMP signaling. Q6W5P4. CHO-NPSR cells, cAMP TR-FRET, antagonist mode. Potency, µM (top dose mostly 38.3 µM), inactives show at the highest dose activity change, negative = inhibition, actives largely listed as inhibitors. 220,000 compounds, 1% hits. AID 1461; further: on the % scale 0 is the no-effect control and ±100 the full control effect; nearly all actives have a fitted effect of over 50% in size
Target sequence (Q6W5P4 whole entry, looked up): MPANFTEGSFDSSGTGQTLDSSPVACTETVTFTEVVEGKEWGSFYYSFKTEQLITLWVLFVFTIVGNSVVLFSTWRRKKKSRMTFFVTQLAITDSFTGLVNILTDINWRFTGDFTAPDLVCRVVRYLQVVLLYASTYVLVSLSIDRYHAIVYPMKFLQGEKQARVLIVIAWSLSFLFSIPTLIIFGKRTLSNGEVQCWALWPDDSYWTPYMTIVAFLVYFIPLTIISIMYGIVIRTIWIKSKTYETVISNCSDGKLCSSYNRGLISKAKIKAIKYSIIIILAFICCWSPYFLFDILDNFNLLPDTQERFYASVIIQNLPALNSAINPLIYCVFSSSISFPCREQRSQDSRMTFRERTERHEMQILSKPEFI
HttQ103 aggreg – reduces HttQ103-GFP aggregates in PC12 cells. PC12 HttQ103-GFP aggregates, Acumen cytometry, 40 h. Potency, µM (series often up to 46.1 µM), without a hit: top-dose activity change, negative = inhibition, hits mostly inhibitors. 220,000 compounds, 1.1% hits. AID 1688; further: on the % scale 0 is the no-effect control and ±100 the full control effect; nearly all actives have a fitted effect of over 60% in size
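Aggregates are detected as GFP objects 1–25 µm with signal 6 STDEV over background in lysates of induced PC12 cells. These carry Huntingtin exon 1 with 103 glutamines fused to GFP under an ecdysone promoter; compounds titrated.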
IMPase Li cell – membrane-permeable IMPase blocker, potentiated with lithium; Potency, µM (highest dose often 59.4 µM), inactives show at the top dose activity, negative = IMPase inhibition, actives largely listed as inhibitors; CHO-M1 cells, IP1 TR-FRET (IP-One), carbachol + lithium; 210,000 compounds, 0.35% hits; AID 1457;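 further: IP1 builds up when IMPase is blocked and the TR-FRET signal falls; plate controls were basal vehicle for no effect and high inhibitor control for full effect; nearly all actives have a fitted effect of over 50% in size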
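Readout is a homogeneous TR-FRET IP1 immunoassay (Ex 320, Em 665 and 620), where raised cytosolic IP1 lowers signal. Cells were CHO-M1 treated 30 min at 37C with test compounds plus a little lithium; AC50 values came from Hill-equation fitting.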
HTT ATP protect – cytoprotection in Huntington HTT-Q103 PC12 cell model | 230,000 compounds, 0.14% hits | PC12 HTT-Q103 induced, cytoprotection, ATP luminescence, 40 h | AID 1471 | Potency, µM (highest dose often 56.4 µM), inactives show cytoprotection (ATP increase), usual class: activators; further: % of control where 0% means no effect; nearly all actives have a fitted effect of over 45% in size
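ATP quantification (ATPlite) reports survival of PC12 cells in which tebufenozide, 100 nM final, switches on Htt exon 1 with 103 glutamines linked to GFP; compounds are titrated.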
ERK EGF inh – EGF-driven ERK pathway inhibition; Potency, µM (top dose mostly 11.5 µM), for inactives: top-dose activity change, negative = inhibition, actives largely listed as inhibitors; HEK293-V1b, EGF-stimulated phospho-ERK AlphaScreen; AID 1454; 130,000 compounds, 0.41% hits;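 further: plate controls were stimulated vehicle wells for no effect and unstimulated vehicle basal for full effect; nearly all actives have a fitted effect of over 55% in size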
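HEK293 cells stably expressing V1b receptor, serum-reduced (1% FBS) overnight, got compound for 30 min at 37C, then 25 nM EGF for 5 min. Lysate phospho-ERK read by AlphaScreen SureFire; AC50 from Hill fits.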
Active calls of the source: *; ? = inconclusive; . = not tested or not shown; [ ] = remark or other dose. In the library only some 1.9% were active in any assay of this set; here they are far more common. The call rests on the fitted dose curve; in most records, active means well fitted curve in the direction sought with a large enough effect; inconclusive means small, poorly fitted or top-dose-only effect, or another doubt; inactive means no such curve, though single readings can be large; an effect the other way counts as inactive or inconclusive. Potency means the concentration at half of the fitted maximal effect.

SMILES	NPSR antagonist	HttQ103 aggreg	IMPase Li cell	HTT ATP protect	ERK EGF inh
Cc1ccc(C)c(N2CCN(C(=O)c3ccc(CS(=O)(=O)c4ccccc4C)o3)CC2)c1	-24%[46.1 µM]	28µM*	20%[38.3 µM]	-8%[10 µM]	.
Cn1c(=O)c2c(nc(NCc3ccccc3)n2Cc2ccc(F)cc2)n(C)c1=O	-22%[46.1 µM]	20µM*	23%	-21%[10 µM]	5%
CCCCC1=CC2=C(c3ccco3)C(=O)C(C)(OC(=O)c3ccc(OC)cc3)C(=O)C2=CN1C1CCCCC1 (centres undefined)	10µM*	-19%[9.22 µM]	5%	10%[10 µM]	10%[57.5 µM]
O=C1C(Nc2ccc(O)cc2)=C/C(=N/S(=O)(=O)c2cccs2)c2ccccc21	6.3µM*	2.5µM*	50%	-57%[10 µM]	18µM*
C[C@H](O)[C@@H]1C(=O)N2C(C(=O)O)=C(SCCN=CN)C[C@@H]12	.	5%[20.6 µM]	3%	-4%[40.3 µM]	11%[25.7 µM]
CN1/C(=C\C(=O)C[n+]2cccc(C(N)=O)c2)C(C)(C)c2ccccc21	-1%	-13%	3%	-52%[10 µM]	-1%
Cc1ccc2nc(NC(=S)NC(=O)c3ccco3)sc2c1	-45%	1%	13µM*	.	-3%
CC1OC(OC2CCC3(C)C(CCC4C3CC(O)C3(C)C(C5=CC(=O)OC5)CCC43O)C2)CC(O)C1OC1CC(O)C(OC2CC(O)C(OC3OC(CO)C(O)C(O)C3O)C(C)O2)C(C)O1 (centres undefined)	.	-10%	5%	18%	.
C=CCN1c2ccccc2[C@]23C[C@@H](C(=O)OC)N(S(=O)(=O)c4c(C)noc4C)C2=NC(C(=O)OC)=C(C(=O)OC)[C@H]13	.	.	3%	-10%[10 µM]	.
CC1Cc2ccccc2N1C(=O)CSc1nnc(NC(=O)Cc2cccs2)s1 (centres undefined)	13µM*	0%	25%[38.3 µM]	7%[10 µM]	.
CC(Oc1ccc(Cl)cc1Cl)c1nc(-c2ccc(NC(=O)c3cccnc3)cc2)no1 (centres undefined)	?	7.9µM*	42%[38.3 µM]	-41%	.
CN1CCN(c2ncc3nc(-c4cn(C)c5ccccc45)c(=O)n(-c4ccccc4)c3n2)CC1	.	.	2%	-92%	.
CC(=O)N[C@@H](CSC(=O)[C@]1([C@@H](O)C(C)C)NC(=O)[C@H](C)[C@@H]1O)C(=O)O	.	.	-9%	-165%[10 µM]	.
Cc1cnc(NC(=O)c2ccc(OCC3CCCO3)cc2)s1 (centres undefined)	-6%	10%	-7%	-169%	-1%
O=C1/C(=N\S(=O)(=O)c2cccs2)C([n+]2ccccc2)=C([O-])c2ccccc21	-11%	-39%[9.22 µM]	.	2%[10 µM]	8%[57.5 µM]
Cc1cc2c(cc1C)C(=O)NC(C)(C)C2	-11%[46.1 µM]	10µM*	-11%[38.3 µM]	-3%	.
O=C(O)c1ccccc1-c1ccc(C(F)(F)F)cc1	.	17%	.	?	.
C=CC[C@@H]1C=C[C@@H](O/N=C\[C@@H](NS(=O)(=O)c2ccc(C)cc2)[C@H](C)/C=C\CC(=O)OC)[C@@H](CO)O1	.	.	.	-23%[10 µM]	.
CN(C)c1ccnc2sc(C(N)=O)c(N)c12	-6%[46.1 µM]	1.6µM*	19%[38.3 µM]	26%	.
CCCCCCOC(=O)C(C#N)c1nc2ccccc2nc1N1CCN(C)CC1 (centres undefined)	?	?	12%[38.3 µM]	-56%	.
O=c1c(-c2ccc(F)cc2)nc2cnc(N3CCNCC3)nc2n1-c1ccccc1	.	.	0%	-277%	.
C[C@]12C=CC(=O)C=C1CC[C@@H]1[C@H]3C[C@@H](O)[C@](O)(C(=O)CO)[C@]3(C)C[C@H](O)[C@]12F	.	.	.	-7%[1.9 µM]	.
CC(=O)O[C@@H]1CC2C(C)(C)C(=O)C=C[C@]2(C)C2CC[C@]3(C)C(=CC[C@H]3C3CO[C@@H](C(C)(C)O)[C@H](O)C3)[C@@]21C (some centres undefined)	.	.	12%	12%	-14%
O=C(O)c1ccc(C[n+]2c(-c3ccccc3)csc2Nc2ccccc2)cc1	-58%	1%	1%	18%[1.9 µM]	3%
O=Cc1cccc(Br)c1	.	.	4%	-3%	.
SMILES	NPSR antagonist	HttQ103 aggreg	IMPase Li cell	HTT ATP protect	ERK EGF inh
CN(C)CCNC(=O)c1cc2c(s1)-c1ccccc1OC2	16%[46.1 µM]	-25%	8.9µM*	-9%	.
CCn1c(C)c(CCC(=O)O)c(=O)n2nc(-c3ccccc3OC)cc12	8%[46.1 µM]	-12%	10µM*	-13%	.
CN(C)C(=O)CNc1n[nH]c(=S)[nH]c1=O	19%	18%[9.22 µM]	.	20%[10 µM]	-8%[57.5 µM]
CCNc1ncc2nc(C)c(=O)n(CCc3ccccc3)c2n1	.	.	19%	-49%	.
Cc1cc(C)c2nc(NNC(=O)c3cc(-c4cccs4)nc4ccccc34)sc2c1	8%	?	-1%	.	?
CCc1c(C)nc2ccc(Br)cc2c1SCCC#N	-28%	7.9µM*	-21%	31%[10 µM]	0%
COc1ccc2c(CSc3nc4nc(C)cc(C)n4n3)cc(=O)oc2c1	?	29%	21%[38.3 µM]	-20%[10 µM]	.
CC(=O)c1c(O)cc(C)n(-c2ccc(F)cc2)c1=O	19%	0%[9.22 µM]	-5%	-20%	10%
COc1cc2c(cc1OC)C(C(=O)c1ccc(OC)c(OC)c1O)=NCC2	.	.	14%	-30%	-1%
CN1C(=O)C2(c3ccccc31)C1CCCC=C1C(C#N)=C(N)C2(C#N)C#N (centres undefined)	?	.	20%[38.3 µM]	20µM*	.
COc1cccc(CNC(=O)C2CCC(CNc3nc(=S)[nH]c4ccccc34)CC2)c1 (centres undefined)	-11%	-24%	10µM*	-100%	26%
O=C(C#Cc1cccc([N+](=O)[O-])c1)c1ccccc1	3.2µM*	?	44%[38.3 µM]	-114%	.
CCC(=O)N(C1=C(NC(C)C)C(=O)c2ccccc2C1=O)C(C)C	-20%	-3%[9.22 µM]	4%	-4%[10 µM]	?
O=C(Nc1ccc(F)cc1)c1cc(S(=O)(=O)N2CCCCC2)cs1	-8%[46.1 µM]	10µM*	-3%[38.3 µM]	-9%	.
CCN1/C(=C/c2ccc3cc(C)ccc3[n+]2CC)Sc2cc(C)ccc21	-45%	1µM*	?	-140%	?
COc1ccc(S(=O)(=O)N(C(C)=O)c2ccc(OC(C)=O)c3ccccc23)cc1[N+](=O)[O-]	-18%[46.1 µM]	6.3µM*	.	-4%[10 µM]	.
CC(C)OC(=O)CNc1n[nH]c(=S)[nH]c1=O	?	-15%[9.22 µM]	11µM*	-12%[10 µM]	1%
Cc1ccc(-n2c(C)c([N+](=O)[O-])c3ccc(O)c(CN(C)C)c32)cc1	-3%[46.1 µM]	2.5µM*	49%[38.3 µM]	-4%	.
Nc1ccc2cc3ccc(N)cc3nc2c1	.	13µM*	.	-17%	.
CC1=CC(=O)CC(C)(C)[C@@]1(O)/C=C\C(C)=C\C(=O)O	.	.	.	9%	.
O=C(c1ccco1)N1CCN(c2ncnc3sc4c(c23)CCC4)CC1	-15%[7.67 µM]	-27%	-6%[38.3 µM]	-3%	.
COc1cccc(/C=N/NC(=O)CSc2nnc(C)n2-c2ccccc2)c1O	-16%[46.1 µM]	7.9µM*	-1%[38.3 µM]	-54%	.
